Screening results (PubChem BioAssay)
Rows were chosen to be rich in hits. Some 2.6% of all compounds tested hit in one or more screens of this group.
TRPV1 agonist = activates the human vanilloid receptor TRPV1 | Q8NER1 | actives 0.19% (n = 320,000) | TRPV1-expressing cells, Fluo-8 calcium influx, agonist mode | activation, % at 8.33 µM; in the data active = activation above about 80%; inconclusive = between about 30% and that limit; also: 0% is about no effect
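TRPV1-expressing cells were cultured overnight at 35.5C and loaded with Fluo-8 calcium dye for 40 to 90 min at room temperature. After a 10 s baseline, compound was added and calcium influx was read kinetically for 3 min (ex 480/em 520 nm).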
KCNH2 WT inh = inhibitors of human wildtype KCNH2 potassium channel; actives 0.37% (n = 340,000); Q12809; U2OS, BacMam KCNH2, thallium flux FluxOr; hits give low values; activity change, % at 1.84 µM;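 active = maximum activity change below -70%; inconclusive = maximum activity change between -70% and -50%; inactive = maximum activity change above -50%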; also: % is scaled to controls: 0 for no effect and ±100 for the full control effect
Target sequence (Q12809 whole entry, looked up): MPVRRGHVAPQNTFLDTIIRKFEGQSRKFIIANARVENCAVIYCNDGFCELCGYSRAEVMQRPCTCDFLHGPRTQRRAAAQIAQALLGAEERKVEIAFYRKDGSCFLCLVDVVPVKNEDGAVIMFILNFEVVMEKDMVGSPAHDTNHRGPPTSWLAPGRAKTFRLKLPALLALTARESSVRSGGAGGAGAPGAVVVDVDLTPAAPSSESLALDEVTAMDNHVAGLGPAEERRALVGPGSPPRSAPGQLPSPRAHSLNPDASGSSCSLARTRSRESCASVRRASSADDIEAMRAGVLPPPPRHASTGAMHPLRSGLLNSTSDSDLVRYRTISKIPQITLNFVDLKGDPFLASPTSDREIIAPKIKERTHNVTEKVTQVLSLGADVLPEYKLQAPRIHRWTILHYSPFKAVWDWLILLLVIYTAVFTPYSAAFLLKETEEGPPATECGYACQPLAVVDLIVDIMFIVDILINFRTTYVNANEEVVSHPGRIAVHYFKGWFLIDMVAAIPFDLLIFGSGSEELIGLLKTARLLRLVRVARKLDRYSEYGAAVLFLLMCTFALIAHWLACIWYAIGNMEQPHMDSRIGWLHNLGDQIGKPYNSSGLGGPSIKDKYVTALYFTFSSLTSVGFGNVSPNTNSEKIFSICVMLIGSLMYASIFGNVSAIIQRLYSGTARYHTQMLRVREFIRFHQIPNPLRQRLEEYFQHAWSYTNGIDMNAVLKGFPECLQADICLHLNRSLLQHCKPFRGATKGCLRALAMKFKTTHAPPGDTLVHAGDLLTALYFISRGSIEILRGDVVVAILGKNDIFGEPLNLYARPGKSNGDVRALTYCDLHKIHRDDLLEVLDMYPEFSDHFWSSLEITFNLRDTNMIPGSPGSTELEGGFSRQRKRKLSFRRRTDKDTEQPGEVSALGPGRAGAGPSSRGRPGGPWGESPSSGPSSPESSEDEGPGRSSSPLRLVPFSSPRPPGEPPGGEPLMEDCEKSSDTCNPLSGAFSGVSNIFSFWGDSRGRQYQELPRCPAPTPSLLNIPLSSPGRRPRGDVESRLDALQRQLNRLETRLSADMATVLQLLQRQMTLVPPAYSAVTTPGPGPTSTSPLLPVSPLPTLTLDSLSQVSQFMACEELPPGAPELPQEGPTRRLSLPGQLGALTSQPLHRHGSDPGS
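U2OS cells transduced with wild-type KCNH2 virus are loaded with FluxOr dye for 45 min, and thallium flux is measured in kinetic reads before and after stimulation buffer. Rate constants are normalized to DMSO controls.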
KCNH2 3.1 block = inhibitors of human KCNH2 3.1 potassium channel isoform | activity change, % (tested at about 1.8 µM) | AID 720553 | actives 0.95% (n = 340,000) | U2OS KCNH2 3.1, thallium flux FluxOr; hits give low values;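 active = maximum activity change below -70%; inconclusive = maximum activity change from -70% to -50%; inactive = maximum activity change above -50%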;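 also: thallium influx rate constant from kinetic fluorescence after stimulation buffer; % is scaled to controls: 0 for no effect and ±100 for the full control effect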
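Thallium flux read-out: FluxOr dye with Red40 quencher in HBSS/HEPES, 45 min at RT. Rate constants from kinetic reads were normalized to positive and negative DMSO controls. Cells: U2OS virally expressing the 3.1 isoform.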
TRPV1 potentiator = human TRPV1 potentiation | potentiation, % at 8.33 µM | TRPV1-expressing cells, Fluo-8 calcium influx, capsaicin EC20 potentiation | Q8NER1 | actives 0.02% (n = 320,000); in the data active = potentiation above about 80%; inconclusive = between about 30% and that limit; also: 0% is about no effect
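Fluo-8 calcium influx in TRPV1-expressing cells, kinetic read (ex 480/em 520 nm). Compound added and read 3 min for agonist activity, followed by capsaicin at EC20 final and 2 min further read for enhancement.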
ClpP mod = qHTS Assay for Activators of ClpP; purified B. subtilis ClpP, FRET peptide cleavage, 20 min; Potency, µM (doses to about 57.5 µM), for the others: at the top dose activity change, negative = active; actives 1.9% (n = 340,000); active = well fitted falling curve with a large enough effect; inconclusive = small, poorly fitted or top-dose-only effect; inactive = no such curve, though single readings can be large or run the other way; also: potency is read from the fitted curve at half-maximal effect; the source files actives as falling curves though it sought activators and does not explain the sign; nearly all actives have a fitted effect of over 65% in size
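FRET quenching reversal measured ClpP activation: 10 microg/mL B. subtilis ClpP at pH 8 with the FRET-FV decapeptide, read at 430 nm after 320 nm excitation. The 20-min minus 0-min signal was scaled between DMSO/no-enzyme wells and ADEP (5.8 microM final).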
p53 reactivation = re-activators of mutant p53; Potency, µM (top dose mostly 92.2 µM), without a hit: at the top dose activity change, positive = activation, usual class: activators; H1299 p53-A138V BP100-luciferase reporter, luminescence, 24 h; AID 504706; actives 0.063% (n = 320,000); active = well fitted activation curve with a large enough effect; inconclusive = small, poorly fitted or top-dose-only effect; inactive = no such curve, though single readings can be large or run the other way; also: potency is read from the fitted curve at half-maximal effect; % of control where 0% means no effect; nearly all actives have a fitted effect of over 45% in size
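p53-null H1299 cells stably carrying temperature-sensitive p53-A138V and a BP100-luciferase reporter were pinned with compounds (4-point, 1:5 series) and held 24 hrs at 37 deg C. Luminescence was read 10 min after detection reagent.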
The depositor's hits bear a star; ? = inconclusive; / = not tested or not shown.

SMILES | TRPV1 agonist | KCNH2 WT inh | KCNH2 3.1 block | TRPV1 potentiator | ClpP mod | p53 reactivation
COC(=O)c1scc(-c2ccc(C)cc2)c1S(=O)(=O)Nc1cc(C)ccc1OC | / | / | / | / | 0% | /
CCCN1CCC(=O)N([C@H](CSc2ccccc2)c2ccccc2)CC1 | 12 | -45 | -94* | -3 | -5% | /
COc1ccc(CCNC(=S)N2CCC(Cc3ccccc3)CC2)cc1OC | 9 | -15 | -23 | -2 | 7.9µM* | 5%
O=c1c2ccccc2ncn1Cc1ccc(Cl)c(Cl)c1 | 4 | -8 | 12 | 11 | -1% | -12%
CCC(CC)C(=O)Nc1c2c(nn1-c1ccc(OC)cc1)CS(=O)C2 (stereo not drawn) | 0 | 6 | 10 | -16 | 2% | -1%
CSc1nc2c(c(=O)[nH]1)C(c1ccccc1)C1=C(CC(C)(C)CC1=O)N2 (stereo not drawn) | 1 | 6 | 7 | -3 | / | 0%
O=C(CCCSc1nc2ccccc2[nH]1)N1CCN(c2ccc([N+](=O)[O-])cc2)CC1 | -4 | -105* | -116* | 16 | -1% | -1%
CCOC(=O)c1c(S(=O)(=O)N2CCC(C(=O)NCc3ccc(F)cc3)CC2)c(C)n(C)c1C | / | / | / | / | 1% | /
CC1(C)CC(=O)c2cc(OCC(=O)NCCN3CCOCC3)ccc2O1 | 5 | -15 | 3 | -5 | ? | 3%
COc1ccc(CC(=O)N(Cc2ccccc2)c2ccc(C)cc2)cc1S(=O)(=O)N1CCOCC1 | -3 | 2 | 5 | -2 | 25µM* | -1%
COc1ccc(CNC(=O)COC(=O)c2cc(-c3cccs3)nc3ccccc23)cc1OC | 88* | -5 | -3 | -19 | ? | -5%
COc1ccc(-c2cc3nc4n(c(=O)c3s2)CCCCC4)cc1 | 18 | -15 | 5 | -8 | / | 12%
CC(C)(C)c1ccc(O)c(N=Cc2cccc([N+](=O)[O-])c2)c1 | / | / | / | / | 1% | /
COc1ccc(/C=C(/NC(=O)c2ccco2)C(=O)N2CCCCC2)cc1 | 0 | -2 | 2 | -1 | 14µM* | /
CC(Nc1cc(N2CCNCC2)ccc1[N+](=O)[O-])c1ccccc1 (stereo not drawn) | ? | -2 | -29 | -13 | 28µM* | -12%
O=C(NC1C2CC3CC(C2)CC1C3)c1ccc2c(c1)OCO2 (stereo not drawn) | ? | -17 | -1 | -10 | 20µM* | 6%
CC(C)Oc1ccc(C(=O)N2CCN(c3nc4c(F)cc(F)cc4s3)CC2)cc1 | / | / | / | / | 2% | /
O=C(Nc1cccc(C(=O)O)c1)/C(=C\c1ccco1)NC(=O)c1ccccc1Cl | 1 | -3 | -9 | -1 | 1% | -1%
CCN(CC)C(=O)C1=C(C)N(Cc2ccc(C(C)(C)C)cc2)C(=O)C(CC(=O)NCCCCc2ccccc2)C1 (stereo not drawn) | / | 2 | -7 | / | 2% | /
COc1ccc(S(=O)(=O)N2CCN(c3nc(-c4cccs4)nc4ccccc34)CC2)cc1OC | / | / | / | / | -3% | /
CC(C)c1ccc(-c2noc(SCC(=O)N3CCCCC3)n2)cc1 | / | / | / | / | 1% | /
CS(=O)(=O)N1CCC(C(=O)Nc2ccc(Br)cc2F)CC1 | 1 | 3 | -92* | -11 | -7% | -12%
COc1ccc(-c2cc3ccccc3n2CC(O)CNC(CO)(CO)CO)cc1 (stereo not drawn) | -2 | -2 | -17 | 12 | 35µM* | 9%
CCOc1cc(C(=O)NCc2ccc3c(c2)CCN3C(=O)CC)cc(OCC)c1OCC | / | / | / | / | -2% | /
Cc1ccc(C(=O)CC(Nc2ccc(F)cc2)c2ccccc2)cc1 (stereo not drawn) | ? | -9 | -31 | 11 | 3% | 18µM*
SMILES | TRPV1 agonist | KCNH2 WT inh | KCNH2 3.1 block | TRPV1 potentiator | ClpP mod | p53 reactivation
O=C1C(c2ccc(F)cc2)N(CCc2ccccc2)C(=O)CN1C1CCCCCC1 (stereo not drawn) | / | / | / | / | 0% | /
CCC(C)Sc1ccc(-c2nc3ccc(C)cn3c2NC2CCCCC2)cc1 (stereo not drawn) | 29 | 3 | -16 | -7 | 4% | 8%
COc1ccccc1Cc1c(-c2ccc(C#N)cc2)nc2c3ccccc3ccn12 | / | / | / | / | 4% | /
CC(C)(C)c1ccc(-c2nc(NC(=O)CSc3ncnc4sc5c(c34)CCCC5)ns2)cc1 | / | / | / | / | -2% | /
Fc1ccc(C(CCNCc2ccccn2)c2ccc(Cl)cc2)cc1 (stereo not drawn) | 15 | -89* | -91* | 3 | 2% | 0%
COc1ccc(C(=O)C(C)[n+]2ccc(C)c3ccccc32)cc1[N+](=O)[O-] (stereo not drawn) | 8 | -140* | -6 | 1 | -8% | 10%
